# Rows were chosen to be rich in hits. Some 31% of all compounds tested hit in one or more screens of this group.
# CYP2C19 act – increases human CYP2C19 enzyme activity | recombinant CYP2C19, luciferin-H EGE luminescence; stronger effect = higher value; 0 = fully inhibited enzyme, 1 = untreated enzyme | activation factor at 5 µM | 96,000 tested, under 10 active | AID 1025;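 active = activation factor of at least 2 at 5 µM in the primary screen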;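 also: 0 = wells with 2.5 mM tranylcypromine and 1 = vehicle-only wells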
# PLAP act – activators of human placental alkaline phosphatase. purified PLAP enzyme, luminescent substrate read-out; stronger effect = higher value. activation fold at 20 µM. hit rate 1.2% among 96,000; in the data active = activation fold above about 2
# CYP2C19 inhib – human CYP2C19 inhibition | P33261 | CYP2C19 Supersomes, luciferin-H EGE luminescence, 30 min | inhibition, % at 5 µM | hit rate 21% among 96,000;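 active = CYP2C19 inhibition above a set limit at 5 µM in the primary screen, cut at about 50% in these data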;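 also: plate controls were negative control wells for no effect and 2.5 mM tranylcypromine positive control for full effect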
# CYP2C9 activ – activators of human CYP2C9 | activation factor at 5 µM | recombinant CYP2C9, luciferin-H conversion, luminescence; stronger effect = higher value; factor 1 = untreated enzyme, 0 = blocked | hit rate 1.4% among 96,000 | AID 1024 | P11712;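 active = activation factor of 2 or more for CYP2C9 at a 5 µM dose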;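 also: 0 = sulfaphenazole-blocked wells and 1 = vehicle-only wells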
# Target sequence (P11712 whole entry, looked up): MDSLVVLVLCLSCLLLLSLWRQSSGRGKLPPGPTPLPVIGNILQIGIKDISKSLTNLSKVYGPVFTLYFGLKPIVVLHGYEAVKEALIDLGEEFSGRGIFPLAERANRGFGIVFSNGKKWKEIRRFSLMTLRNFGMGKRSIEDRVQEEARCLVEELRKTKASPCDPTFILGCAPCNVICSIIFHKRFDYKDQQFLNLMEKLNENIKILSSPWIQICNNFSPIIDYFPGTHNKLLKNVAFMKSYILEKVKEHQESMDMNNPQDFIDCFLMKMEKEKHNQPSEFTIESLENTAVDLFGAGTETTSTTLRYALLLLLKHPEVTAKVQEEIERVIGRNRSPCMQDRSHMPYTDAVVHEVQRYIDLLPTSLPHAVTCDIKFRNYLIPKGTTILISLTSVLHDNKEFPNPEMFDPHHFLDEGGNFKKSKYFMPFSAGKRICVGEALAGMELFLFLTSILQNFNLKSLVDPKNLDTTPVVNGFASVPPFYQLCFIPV
# CYP2C9 inh – human CYP2C9 inhibition; CYP2C9 Supersomes, luciferin-H conversion, luminescence; inhibition, % at 5 µM; hit rate 20% among 96,000;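 active = blocking of liver enzyme CYP2C9 beyond about 50% at 5 µM, limit read from the data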
# * = called active by the depositor.
SMILES,CYP2C19 act,PLAP act,CYP2C19 inhib,CYP2C9 activ,CYP2C9 inh
CC(NC(=O)c1ccccc1)c1nc2ccccc2n1Cc1ccc(C#N)cc1 (stereo not given),0.7,1,30,0.5,49
Cc1ccc(N(C(=O)Cc2c[nH]c3ccccc23)C(C(=O)NC2CCCCC2)c2ccco2)cc1 (stereo not given),0.2,1.3,84*,0.1,94*
COc1ccc(-c2cc(-n3c(C(F)(F)F)nc4ccccc43)n(CCC#N)n2)cc1,0.4,1.3,63*,0.3,72*
COc1ccc(N(CC(=O)O)S(=O)(=O)c2ccc(OC)c(OC)c2)cc1,0.8,1.1,22,0.7,29
CCS(=O)(=O)NC(C)C(c1cccs1)N1CCN(C)CC1 (stereo not given),1.2,1,-16,0.6,36
CC(=O)N1CCc2cc(S(=O)(=O)NC(C(=O)Nc3nc(C)cs3)C(C)C)ccc21 (stereo not given),1,0.9,2,1,2
CCOc1ccccc1C(=O)NC(C)c1ccc2c(c1)OCO2 (stereo not given),0.2,1.2,80*,1.5,-45
O=S(=O)(Cc1ccccc1)N1CCN(C2Cc3ccccc3C2)CC1,1,0.9,4,1.2,-21
O=C(Nc1ncc(Cl)cn1)c1cccs1,0.8,1.1,23,1,0
O=C(c1ccccc1-c1nc2ccccc2[nH]1)N1CCCCC1,1.1,1.1,-8,1.1,-9
FC(F)(F)c1cccc(N2CCN(Cc3ccoc3)CC2)c1,0.3,1.3,67*,0.5,54*
Cn1nnnc1SCc1ccc(F)cc1,0.4,0.9,56*,1.1,-5
Cn1nc(C(F)(F)F)c(/C=N/OC(=O)c2ccccc2Cl)c1SCc1ccccc1Cl,0.3,0.8,68*,0.1,93*
COC(=O)C1=C(C)NC(=O)NC1c1cn(-c2ccccc2)nc1-c1cccs1 (stereo not given),0.8,1.2,20,0.8,17
Cc1cccc(NC(=O)c2sc3nc(-c4ccccc4)cn3c2C)n1,0.5,1.5,55*,0.3,65*
CCOC(=O)CSc1nnc(CNC(=O)c2cccs2)n1-c1cc(C)ccc1C,1,1.2,-1,0.8,20
COc1ccc(OC)c(N=CC2=C(O)CC(C)(C)CC2=O)c1,1,1.5,3,1.2,-18
CCn1c(C)nc2cc(C(=O)n3cc(C(=O)c4ccccc4O)cn3)ccc21,0.9,1.4,10,0.6,41
CCOC(=O)C1=C(N)OC2=C(C(=O)CCC2)C1c1cccnc1 (stereo not given),0.8,1.1,22,0.9,7
CCn1c2ccccc2c2nnc(SCCCn3c(=O)[nH]c4ccccc43)nc21,0.2,1.4,78*,0.1,88*
Cc1cccn2cc(CCNC(=O)c3ccc(Br)o3)nc12,0.8,1.2,22,0.9,7
CC(=O)Nc1ccccc1C(=O)N1CC2(C)CC1CC(C)(C)C2 (stereo not given),1.1,1,-6,1,-4
Cc1cc(C)cc(OCC(O)CN2C(=O)NC(C)(C)C2=O)c1 (stereo not given),0.3,1.5,72*,0.6,44
O=C1c2cnc3nc(SCc4ccc(Cl)cc4)nn3c2CC2c3ccccc3CCN12 (stereo not given),1,1.5,-4,0.5,51*
CCCCN(C)C(=O)c1cc2cc3ccc(OC)cc3nc2s1,0.4,1.2,56*,0.5,53*
SMILES,CYP2C19 act,PLAP act,CYP2C19 inhib,CYP2C9 activ,CYP2C9 inh
CCC(=O)N1c2ccc(C)cc2C2=NNC(=S)NC21O (stereo not given),1,0.9,0,1,2
CCOc1ccc2nc(NC(NC(=O)CC)(C(=O)OC)C(F)(F)F)sc2c1 (stereo not given),0.3,1.6,70*,0.6,44
COCC(=O)N1CCCc2ccccc21,1,1,3,1,1
Cn1c(=O)c2cc(S(=O)(=O)NC(C(=O)Nc3cccnc3)c3ccccc3)ccc2n(C)c1=O (stereo not given),0.6,2.6*,35,0.5,47
CCOC(=O)c1cnn(-c2c(Cc3ccccc3)c(C)nc3c(-c4ccccc4)c(C)nn23)c1N,1.3,0.9,-26,1,1
CCc1ccccc1NC(=S)NCc1ccc2c(c1)OCO2,0.4,0.9,61*,1,-4
COc1c(C(C)C)cc(NC(C)=O)cc1C(C)C,0.1,1.2,89*,0.7,25
Cc1cc(NS(=O)(=O)c2ccc(NC(=O)CCc3ccccc3)cc2)no1,0.9,1,13,0.8,22
COCCNC(=O)c1ccccc1NC(=O)C1COc2ccccc2O1 (stereo not given),0.8,1.1,19,0.7,26
COc1ccccc1C(=O)NCc1ccc2c(c1)OCO2,0,0.9,95*,0.5,52*
CCCCSc1nnc2n(CCc3ccccc3)c(=O)c3c4c(sc3n12)COC(C)(C)C4,0.2,1.3,80*,0.5,51*
Fc1ccccc1N1CCN(C(c2ccncc2)c2nnnn2C2CCCC2)CC1 (stereo not given),0.1,1.5,86*,0.4,64*
CCOC(=O)c1ccc(NS(=O)(=O)c2cnc[nH]2)cc1,0.7,1,28,0,98*
CCOC(=O)c1ccc(NC(=O)CSc2nccn2C)cc1,0.4,1.1,60*,0.9,9
Cc1ccc(NC(=O)c2oc3ccccc3c2NC(=O)c2ccc3c(c2)OCO3)cc1,1.1,1.2,-12,0.5,51*
CCOC(=O)C1CCN(c2c(NCCN3CCN(c4ccccc4)CC3)c(=O)c2=O)CC1,1,1.1,-1,1,-4
COC(=O)NNC(=O)C(C)Oc1ccc(Cl)cc1Cl (stereo not given),0.9,1.1,13,1,-1
Cc1ccc(CC2C(=O)N(c3ncccn3)C(=O)C2C)cc1 (stereo not given),0.9,1.1,9,0.9,8
Cn1nnnc1SCc1ccc(C(=O)Nc2ccc(Br)cc2)cc1,1,1.1,4,1,-3
CCC(CC)C(=O)Nc1cc(C(=O)NCCc2ccccc2)ccc1Cl,0.7,1,31,0.5,46
CC(C)(C)C(=O)NCCCc1nc2ccccc2n1CCCOc1ccc(Cl)cc1,0.6,1.5,42,0.2,84*
CCOC(=O)C1=C(C)NC(C)=C(C(=O)OCC)C1C(=O)OCC(=O)c1ccc2c(c1)OCCO2,0.3,1.5,68*,0.2,85*
Cc1ccc(NC(=O)CCC(=O)NCCO)cc1,0.9,0.7,12,1.1,-9
CCOC(=O)c1sc(NC(C)=O)nc1C,0.9,1,8,0.9,12
O=C(CSc1nc(C2CC2)nc2ccccc12)NCc1ccc2c(c1)OCO2,0.5,1,47,0.1,88*
CCn1c2ccccc2c2cc(/C=N/n3cnnc3)ccc21,0,1.5,97*,0.3,74*
Cc1ccc(N(C(=O)Cn2nnc3ccccc32)C(C(=O)NCc2ccco2)c2cccnc2)cc1 (stereo not given),0.3,1.1,65*,0.9,6

# Source: PubChem (Sanford-Burnham Center for Chemical Genomics)
